PfHsp90 set2 = growth inhibition of PfHsp90-expressing yeast, primary screen, antimalarial PfHsp90 inhibitor project, S. cerevisiae, BacTiter-Glo luminescence, single point, set 2 | BacTiter-Glo ATP, 48 h; yeast lacking PDR1 and PDR3 efflux regulators | inhibition, % at 9.4 µM | hit rate 0.32% among 310,000;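 active means every replicate shows inhibition above about 80%, whatever the replicate mean, limit read from the data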
NLRP3 yeast inh = NALP3 inflammasome inhibitors in reconstituted yeast, primary screen, luminescence, uHTS | inhibition, % at 10 µM | Yeast reconstituted NLRP3/ASC/caspase-1, beta-gal luminescence, 24 h | hit rate 0.39% among 330,000 | AID 2825, 2010;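 active means inhibition of 50% or more; inactive means inhibition below 50%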
TIM10 inh = growth inhibitors of isogenic TIM10 control yeast, primary screen, counter-screen for tim10-1 yeast inhibitor project, luminescence, uHTS; S. cerevisiae TIM10 strain growth, BacTiter-Glo luminescence, 24 h; hit rate 1.4% among 330,000; inhibition, % at 10 µM; AID 463195, 2010;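 active means inhibition of 40% or more at the single tested concentration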;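 further: wild-type TIM10 isogenic control strain grown at permissive 25 °C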
tim10-1 inh = growth inhibitors of tim10-1 mutant yeast, primary screen, luminescence, uHTS; S. cerevisiae tim10-1 ts strain growth, BacTiter-Glo, 24 h; inhibition, % at 20 µM; hit rate 2.2% among 330,000; AID 463190, 2010;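 active means inhibition of at least 40%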;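 further: mutant grown at 25 °C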
tim23-1 inh = growth inhibitors of tim23-1 mutant yeast, primary screen, luminescence, uHTS. inhibition, % at 20 µM. hit rate 1.3% among 330,000. S. cerevisiae tim23-1 growth, BacTiter-Glo luminescence, 24 h;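 active means growth inhibition of the mutant yeast at or above 50%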;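 further: temperature-sensitive mutant grown at 25 °C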
NALP3 confirm = NALP3 inhibitors retested in yeast, confirmation, luminescence, single concentration; hit rate 81% among 1,300; AID 435006, 2010; inhibition, % at 10 µM; shares compounds with NLRP3 yeast inh; yeast expressing human NALP3; in the data active means inhibition above about 48%
Casp1 ASC ctr = CASP1-PYCARD signaling inhibition in yeast, confirmatory test, counterassay for NLRP3 inhibitor program, one-dose | shares compounds with NLRP3 yeast inh | yeast expressing Caspase-1-ASC, luminescence counter screen | hit rate 66% among 1,000 | inhibition, % at 10 µM | AID 488784, 2010
NALP3 retest = NALP3 inhibitors in yeast, repeat test, confirmation, luminescence, single concentration, retest | shares compounds with NLRP3 yeast inh | yeast expressing human NALP3, luminescence read-out | inhibition, % at 10 µM | hit rate 53% among 1,000
tim10-1 confirm = growth inhibitors of tim10-1 mutant yeast, confirmation, single concentration, luminescence, S. cerevisiae; S. cerevisiae tim10-1 ts strain growth, BacTiter-Glo, 24 h; AID 463213, 2010; inhibition, % at 20 µM; shares compounds with tim10-1 inh; hit rate 56% among 7,400;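 active means inhibition of yeast growth at or above a set limit in either of two repeat tests at 20 µM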;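 further: tim10-1 mutant grown at permissive 25 °C to find synthetic lethal compounds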
TIM10 conf = growth inhibitors of wild-type TIM10 yeast, confirmation, counter-screen for tim10-1 synthetic lethality project, single concentration, luminescence, S. cerevisiae | hit rate 63% among 4,600 | shares compounds with TIM10 inh | inhibition, % at 10 µM | S. cerevisiae tim10 strain growth, BacTiter-Glo luminescence, 24 h | AID 463215, 2010;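 active means inhibition of yeast growth at or above a set limit in either of two replicates at 10 µM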; further: this counterscreen used the strain with wild-type TIM10
tim23-1 confirm = tim23-1 mutant yeast growth inhibitors, confirmation, luminescence, single concentration. shares compounds with tim23-1 inh. S. cerevisiae tim23-1 growth, BacTiter-Glo luminescence, 24 h. inhibition, % at 20 µM. hit rate 83% among 4,400. AID 463218, 2010;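 active means inhibition above about 39% in either of two replicate wells at 20 µM, limit read from the data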;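 further: temperature-sensitive tim23-1 mutant grown at 25 °C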
Large screens that a line does not name were inactive (follow-up assays come after a bar, where shown); ! = a repeat was not active. Most compounds without a hit are left out; they make up all but 3.7% or so of the library. Unless noted, no stated cut-off is given here; in the data, active means inhibition above about 50%; inactive means the rest.

COc1ccc(-c2cn3c(C)c(C(=O)N4CCN(c5ccccc5)CC4)sc3n2)cc1	none (no result: NLRP3 yeast inh, TIM10 inh, tim10-1 inh, tim23-1 inh)
Cn1c(CCNC(=O)c2ccc(Cl)cc2)n[nH]c1=S	none
CC(Cl)C(=O)Nc1c2c(nn1-c1ccccc1)CSC2 (stereo not given)	none
O=C(c1ccc([N+](=O)[O-])s1)N1CCN(c2cccc(Cl)c2)CC1	none
CCOC(=O)N1CCN(C(=O)c2cc(S(=O)(=O)N3CCc4ccccc43)ccc2OC)CC1	none
O=C(CCCCn1c(=O)[nH]c2ccccc2c1=O)N1CCN(c2ncccn2)CC1	none
O=C(CC(=O)c1c(F)cccc1Cl)c1ccccc1O	NLRP3 yeast inh 51, tim10-1 inh 52, tim23-1 inh 63 | NALP3 confirm 70 | Casp1 ASC ctr 61 | NALP3 retest inactive | tim10-1 confirm inactive | tim23-1 confirm 64
CCc1ccc(NC(=O)c2nc(S(=O)(=O)Cc3ccccc3)ncc2Cl)cc1	PfHsp90 set2 99, NLRP3 yeast inh 60, tim23-1 inh 66 | NALP3 confirm 73 | Casp1 ASC ctr 54 | NALP3 retest 66 | tim23-1 confirm inactive
CCCc1nc2oc3cc(OC)ccc3c(=O)c2c(=O)n1CCc1ccccc1	none
C/C(=N\NC(=O)c1ccc(Cl)cc1)c1ccccn1	NLRP3 yeast inh 72, tim23-1 inh 50 | NALP3 confirm 85 | Casp1 ASC ctr 94 | NALP3 retest 83 | tim23-1 confirm 45
CC(NC(=O)c1cccc(S(=O)(=O)N2CCN(Cc3ccccc3)CC2)c1)c1ccc(Cl)cc1 (stereo not given)	none (no result: PfHsp90 set2)
OCC1CCCN(c2ncnc3scc(-c4ccccc4)c23)C1 (stereo not given)	none
Cc1ccc(Nc2cc(C)nn2-c2nc(C)cc(=O)[nH]2)cc1	PfHsp90 set2 105, NLRP3 yeast inh 76, TIM10 inh 76, tim10-1 inh 63, tim23-1 inh 68 | NALP3 confirm 81 | Casp1 ASC ctr 97 | NALP3 retest 93 | tim10-1 confirm 47 | TIM10 conf inactive | tim23-1 confirm 52
N#Cc1ccc(-c2nc3cc(Cl)ccc3c(=O)n2O)cc1	NLRP3 yeast inh 63, tim23-1 inh 50 | NALP3 confirm 72 | Casp1 ASC ctr 51 | NALP3 retest 64 | tim23-1 confirm 56
CCCCCCCCCCCCCCCC[n+]1cccc2ccccc21	PfHsp90 set2 106, NLRP3 yeast inh 73, TIM10 inh 89, tim10-1 inh 98, tim23-1 inh 96 | NALP3 confirm inactive | tim10-1 confirm 98 | TIM10 conf inactive | tim23-1 confirm 97
CCCCCCCCCCCCCCCC[n+]1ccc(/C=N/O)cc1	PfHsp90 set2 106.0, NLRP3 yeast inh 56.1, TIM10 inh 50.3, tim23-1 inh 50.6 | NALP3 confirm inactive | TIM10 conf inactive | tim23-1 confirm 49.1

Bioassay records: PubChem, several laboratories
